Experimental data reported in the supplement of paper PMC10127200.
Structures can show the parent of a compound that is named as a salt.

What was measured:
Experiment in all cases: Euclidean distance of Cell Painting phenotypic profile (signed KS, 77 features) to DMSO centroid (dimensionless distance); 5 or 10 uM (library dependent); higher = stronger phenotypic change vs DMSO (phenoactivity)
Conditions in all cases: 48 h
[1] = system: 786-O
Procedure, shortened: (§1)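 Library compounds were applied at 10 or 5 uM, depending on the library, with 0.1% DMSO final, for 48 h to five cancer lines and a healthy fibroblast line. After staining, cells were imaged confocally at 20X across 9 fields per well, and Harmony extracted 77 features, each scored as a signed Kolmogorov-Smirnov statistic against vehicle wells on the same plate. Phenoactivity is the Euclidean distance between each profile and the median vehicle profile, with profiles first plate-position corrected, correlation-weighted and averaged over replicates at the top dose.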

[2] = system: A549
Procedure, shortened: as §1

[3] = system: DU145
Procedure, shortened: as §1

[4] = system: FB
Procedure, shortened: as §1

[5] = system: HEPG2
Procedure, shortened: as §1

[6] = system: OVCAR4
Procedure, shortened: as §1

Row | Compound | Euclidean distance [1] | Euclidean distance [2] | Euclidean distance [3] | Euclidean distance [4] | Euclidean distance [5] | Euclidean distance [6]
1 | CCCS(=O)(=O)Nc1ccc(F)c(C(=O)c2c[nH]c3ncc(Cl)cc23)c1F | 0.904 | 1.4 | 0.951 | 1.12 | 2.17 | 0.992
2 | CCOC(=O)Nc1cc(-c2ccc(C)c(NS(C)(=O)=O)c2)nn2c(C)nnc12 [Bromosporine] | 3.34 | 2.36 | 2.42 | 4.35 | 1.13 | 2.35
3 | C[N+](C)(C)CCO.O=C([O-])C(O)C(O)C(=O)O (centres undefined) [Choline bitartrate] | 1.35 | 1.24 | 0.973 | 1.15 | 0.96 | 1.37
4 | N#CSc1cc(SC#N)c(N)nc1N | 0.526 | 2.18 | 0.906 | 1.25 | 1.27 | 1.14
5 | Cc1cc(N2CCOCC2)ccc1Nc1nc(NC2CCCCC2)c2[nH]cnc2n1 | 1.79 | 2.73 | 1.25 | 1.29 | 1.78 | 1.73
6 | Cc1cc(NS(=O)(=O)c2ccc(N)cc2)no1 [Sulfamethoxazole] | 1.58 | 0.797 | 0.847 | 1.02 | 0.562 | 0.86
7 | C=C1C(=O)[C@]23[C@H](O)[C@H]1CC[C@H]2[C@@]12CO[C@]3(O)[C@@H](O)[C@@H]1C(C)(C)CC[C@@H]2O [Oridonin] | 1.57 | 1.32 | 1.1 | 1.01 | 1.03 | 1.33
8 | Cc1cc(O)c2c(c1)C(=O)c1cc(O)cc(O)c1C2=O [Emodin] | 1.3 | 1.13 | 1.01 | 1 | 1.85 | 0.712
9 | FC(F)(c1ccc2ncccc2c1)c1nnc2ccc(-c3ccncc3)nn12 | 1.6 | 0.84 | 2.54 | 0.717 | 1.24 | 1.2
10 | CO/N=C(\C(=O)N[C@@H]1C(=O)N2C(C(=O)O)=C(COC(C)=O)CS[C@H]12)c1csc(N)n1 [Cefotaxime] | 1.26 | 0.798 | 0.573 | 0.69 | 0.777 | 0.905
11 | CCc1cc2c(cc1N1CCC(N3CCOCC3)CC1)C(C)(C)c1[nH]c3cc(C#N)ccc3c1C2=O | 1.54 | 2.54 | 0.905 | 1.15 | 0.968 | 1.01
12 | C[C@@H](O)[C@H]1C(=O)N2C(C(=O)O)=C([C@H]3CCCO3)S[C@H]12 [Faropenem Sodium] | 1.24 | 0.485 | 1 | 0.587 | 0.554 | 0.718
13 | O=C(O)C(=O)O.[NH-][C@@H]1CCCC[C@H]1[NH-].[Pt+2] [Oxaliplatin] | 3.37 | 3.26 | 1.5 | 2.95 | 3.19 | 3.47
14 | COc1cc2c3cc1Oc1c(OC)c(OC)cc4c1[C@@H](Cc1ccc(O)c(c1)Oc1ccc(cc1)C[C@@H]3N(C)CC2)N(C)CC4 [Berbamine] | 2.93 | 3.17 | 2.1 | 3.91 | 2.29 | 2.64
15 | COC(=O)N[C@H](C(=O)N[C@@H](Cc1ccccc1)[C@@H](O)CN(Cc1ccc(-c2ccccn2)cc1)NC(=O)[C@@H](NC(=O)OC)C(C)(C)C)C(C)(C)C [Atazanavir Sulfate] | 1.01 | 0.58 | 0.637 | 0.614 | 0.837 | 1.55
16 | Cc1cnc(-c2cnc(NCCNc3ccc(C#N)cn3)nc2-c2ccc(Cl)cc2Cl)[nH]1 | 1.86 | 2.18 | 1.61 | 1.12 | 1.15 | 1.13
17 | CC(=O)[O-].[K+] [Potassium acetate] | 1.42 | 0.754 | 1.27 | 0.927 | 0.554 | 1.3
18 | O=C(Oc1ccccc1C(=O)O)c1ccccc1O [Sasapyrine] | 0.578 | 0.394 | 0.556 | 0.969 | 0.413 | 1.18
19 | C[C@@H]1CN(C(=O)c2ccc(NC(=O)c3cc(O[C@H](C)c4c(Cl)ccc(F)c4Cl)c(N)nn3)cc2)C[C@H](C)N1 [Ensartinib (X-396) dihydrochloride] | 5.01 | 4.53 | 3.15 | 4.29 | 3.74 | 3.35
